We go through 35 compounds from PubChem BioAssay (NCATS).

Assay [1] in a line: Primary qHTS for inhibitors of nuclear receptor binding SET domain protein 2 (NSD2) in an isogenic RCH-ACV NSD2 p.E1099K mutant (9B) (AID 1645876). Further: nearly all actives have a fitted effect of over 70% in size. Further: potency means the concentration at half of the fitted maximal effect. For orientation: In qHTS, concentration-response curves come from the screen itself.
Assay [2] can be described thus: Primary qHTS for inhibitors of nuclear receptor binding SET domain protein 2 (NSD2) in an RCH-ACV wild type WT cells (2C) (AID 1645877). Further: nearly all actives have a fitted effect of over 70% in size. Further: potency means the concentration at half of the fitted maximal effect.
Assay [3] concerns the target Glutathione peroxidase 1 (Homo sapiens) (UniProt P07203). As to the kind of experiment: Primary qHTS Assay for Inhibitors of Recombinant Selenoprotein Glutathione Peroxidase 1 (GPX1) (AID 1845191). Further: nearly all actives have a fitted effect of over 65% in size. Further: potency means the concentration at half of the fitted maximal effect. In short, it runs like this: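 NADPH consumption tracked by fluorescence at 340/450 nm between t=0 and t=15 min, room temperature. Final mix: 10 nM GPX1, 100 nM glutathione reductase, 1 mM GSH, 0.5 mM NADPH, 0.5 mM cumene hydroperoxide, 0.01% BSA; 30 min compound–enzyme preincubation.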

In assay [4] the target is Metallo-beta-lactamase type 2 (Klebsiella pneumoniae) (UniProt C7C422). As to the kind of experiment: qHTS to identify inhibitors of the New Delhi Metallo-beta-lactamase (NDM): assay validation screen against the NCATS LOPAC Collection (AID 1794843).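 Further: nitrocefin turnover by NDM-1 measured as 485 nm absorbance at plateau; on the % scale 0 is the no-effect control and ±100 the full control effect.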 In short, it runs like this: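 NDM-1 at 2 nM final in 50 mM HEPES pH 7.0, 1 uM ZnSO4, 0.01% Tween20, preincubated with LOPAC compounds pinned in DMSO; 50 uM nitrocefin (stock) added. Hydrolysis read as absorbance at 485 nm in the plateau phase.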
Sequence of Metallo-beta-lactamase type 2 (Klebsiella pneumoniae) (C7C422 whole entry, looked up): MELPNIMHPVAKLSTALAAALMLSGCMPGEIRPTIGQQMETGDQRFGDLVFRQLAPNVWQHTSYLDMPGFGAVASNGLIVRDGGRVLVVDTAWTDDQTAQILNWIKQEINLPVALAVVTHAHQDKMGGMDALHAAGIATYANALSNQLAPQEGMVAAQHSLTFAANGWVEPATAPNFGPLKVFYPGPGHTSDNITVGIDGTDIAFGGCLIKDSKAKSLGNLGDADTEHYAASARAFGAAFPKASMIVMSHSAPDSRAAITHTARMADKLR

The nature of assay [5]: NCATS anti-infectives library activity on the primary C. elegans qHTS viability assay (AID 1745855; calls by dose curve). In short, it runs like this: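 Titration-based screen in worms: eggs hatched overnight in M9, L1 larvae fed TOP10 capsules in S medium with compound, incubated 21 °C for 7 days; fluorescent objects gated by size and intensity at days 0, 3 and 7.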
Assay [6] deals with Catechol O-methyltransferase (Homo sapiens) (UniProt P21964). As to the kind of experiment: Confirmatory Screen for Target Class Profiling of Small Molecule Inhibitors of Methyltransferases (AID 1745852; calls by dose curve; on activity change, negative = inhibition: on the % scale 0 is the no-effect control and ±100 the full control effect). To be noted: MTase-Glo luminescence, SAH detection, recombinant enzyme; measured here: COMT max response; stronger effect = lower value.
Sequence of Catechol O-methyltransferase (Homo sapiens) (P21964 whole entry, looked up): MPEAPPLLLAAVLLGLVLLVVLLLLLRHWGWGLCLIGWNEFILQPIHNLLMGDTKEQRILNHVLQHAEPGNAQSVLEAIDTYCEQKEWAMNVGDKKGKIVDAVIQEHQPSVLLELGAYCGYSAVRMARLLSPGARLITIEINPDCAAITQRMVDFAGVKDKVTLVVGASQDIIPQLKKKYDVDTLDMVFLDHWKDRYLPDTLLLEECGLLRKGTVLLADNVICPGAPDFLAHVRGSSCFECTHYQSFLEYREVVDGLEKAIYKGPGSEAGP
The target of assay [7] is Guanidinoacetate N-methyltransferase (Homo sapiens) (UniProt Q14353). The description is as above. As to conditions: MTase-Glo luminescence, SAH detection, recombinant enzyme; activity change, negative = inhibition: at 57.3 µM (top of the series) unless noted.
Assay [8] has as its target Nicotinamide N-methyltransferase (Homo sapiens) (UniProt P40261). Described as above. To be noted: MTase-Glo luminescence, SAH detection, recombinant enzyme; measured here: NNMT max response; stronger effect = lower value.
Assay [9] has as its target Phenylethanolamine N-methyltransferase (Homo sapiens) (UniProt P11086). The description is as above. To be noted: MTase-Glo luminescence, SAH detection, recombinant enzyme; measured here: PNMT max response; stronger effect = lower value.
The nature of assay [10]: Viability counterscreen for antagonist of constitutive androstane receptor (CAR) against the NCATS DSHEA and TCM libraries (AID 1794837).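 Further: compound exposure lasted 24 h before viability reading; 0% is about no effect.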 In short, it runs like this: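 Fluorescence from CellTiter-Fluor reports live-cell protease activity in HepG2-CYP2B6-hCAR cells treated for 24 h with substances alongside 48 uM CITCO.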
A general note: A counterscreen serves to expose hits that act by an unwanted route or on another target.

Assay [11] can be described thus: Viability counterscreen for agonist of constitutive androstane receptor (CAR) against the NCATS DSHEA and TCM libraries (AID 1794838).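 Further: cells exposed to compound for 24 h; 0% is about no effect.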 The procedure, abridged:
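In agonist mode, PK11195 is added at 0.75 uM final to HepG2-CYP2B6-hCAR cells dosed with test substances. Cultures incubate 24 h at 37C before a protease-based fluorogenic viability readout.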

Assay [12] has as its target Nuclear receptor subfamily 1 group I member 3 (Homo sapiens) (UniProt Q14994). Description: Primary qHTS for agonist of constitutive androstane receptor (CAR) against the NCATS DSHEA and TCM libraries (AID 1794839). Further: potency means the concentration at half of the fitted maximal effect. The procedure, abridged: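 Cells stably carrying hCAR and a CYP2B6 reporter (HepG2 background) are seeded and allowed 5 h to adhere. Substances at multiple concentrations are added alongside 0.75 µM PK11195, and luciferase signal is measured after 24 h.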

Assay [13] can be described thus: HepG2 viability counterscreen (readout 2: ATP content) against the NCATS DSHEA and TCM libraries (AID 1794840).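 Further: HepG2 cells exposed to substances for about 24 h; 0% is about no effect.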 The procedure, abridged:
(§1)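 Cytotoxicity was assessed in HepG2 cells plated at 1,000 cells/well and exposed for about 24 hours to a concentration series. Protease activity and ATP content were measured sequentially in each well.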

Assay [14] in a line: HepG2 viability counterscreen (readout 1: protease activity) against the NCATS DSHEA and TCM libraries (AID 1794841).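 Further: cells exposed to compounds for about 24 h before the protease read; 0% is about no effect.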 The procedure, abridged:
as §1

The structures appear in SMILES notation. Several values for one entry are separate records, joined by “and”; a condition that tells them apart may be missing. Identical values can stand only once. Records with an inconclusive call do not appear. More than one record can exist for a structure, and the calls need not agree. Activity calls are given as the source filed them. Unless noted, the call rests on the fitted dose curve; in most records, active means well fitted curve in the direction sought with a large enough effect; inconclusive means small, poorly fitted or top-dose-only effect, or another doubt; inactive means no such curve, though single readings can be large; an effect the other way counts as inactive or inconclusive.

Sequence of Glutathione peroxidase 1 (Homo sapiens) (P07203 whole entry, looked up): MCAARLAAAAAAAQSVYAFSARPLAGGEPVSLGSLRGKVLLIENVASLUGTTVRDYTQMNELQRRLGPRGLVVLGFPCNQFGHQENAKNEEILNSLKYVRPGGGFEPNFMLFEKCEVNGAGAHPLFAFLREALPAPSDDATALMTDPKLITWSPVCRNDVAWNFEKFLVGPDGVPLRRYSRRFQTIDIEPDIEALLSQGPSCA
Sequence of Nicotinamide N-methyltransferase (Homo sapiens) (P40261 whole entry, looked up): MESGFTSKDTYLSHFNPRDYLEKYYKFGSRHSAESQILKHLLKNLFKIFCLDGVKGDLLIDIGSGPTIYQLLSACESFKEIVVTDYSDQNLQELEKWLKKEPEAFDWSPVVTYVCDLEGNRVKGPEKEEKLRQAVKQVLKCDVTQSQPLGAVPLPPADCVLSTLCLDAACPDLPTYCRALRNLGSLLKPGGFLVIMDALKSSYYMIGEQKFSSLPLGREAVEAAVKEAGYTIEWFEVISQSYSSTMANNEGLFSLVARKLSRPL
Sequence of Nuclear receptor subfamily 1 group I member 3 (Homo sapiens) (Q14994 whole entry, looked up): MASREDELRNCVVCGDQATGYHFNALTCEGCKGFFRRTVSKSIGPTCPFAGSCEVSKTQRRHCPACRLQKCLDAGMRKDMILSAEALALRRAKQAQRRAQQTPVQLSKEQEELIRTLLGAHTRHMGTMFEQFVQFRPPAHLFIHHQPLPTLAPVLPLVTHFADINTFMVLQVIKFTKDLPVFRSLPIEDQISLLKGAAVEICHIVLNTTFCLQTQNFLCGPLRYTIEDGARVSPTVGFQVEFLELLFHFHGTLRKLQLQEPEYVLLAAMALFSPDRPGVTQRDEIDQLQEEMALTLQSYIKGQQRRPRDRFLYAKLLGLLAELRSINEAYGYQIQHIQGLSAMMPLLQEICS
Sequence of Phenylethanolamine N-methyltransferase (Homo sapiens) (P11086 whole entry, looked up): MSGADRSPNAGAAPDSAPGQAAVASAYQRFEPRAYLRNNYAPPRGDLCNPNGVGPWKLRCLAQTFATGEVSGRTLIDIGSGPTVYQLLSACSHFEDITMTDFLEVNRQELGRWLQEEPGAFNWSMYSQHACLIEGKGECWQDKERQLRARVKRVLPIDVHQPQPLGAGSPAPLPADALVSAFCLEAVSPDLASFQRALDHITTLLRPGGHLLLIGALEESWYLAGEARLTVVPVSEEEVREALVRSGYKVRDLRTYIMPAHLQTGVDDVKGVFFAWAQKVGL

Consider `O=C(O)c1ccc(-c2c[nH]c3ncc(-c4ccccc4)cc23)cc1C1CCCC1`, for which the Potency result in [1] and in assay [3] was “inactive” in each case. In assay [2], the Potency is 18.6 µM (active).
As to `COC1CCC(N(C(=O)C2CCC(C)CC2)c2cc(C3=CCCCC3)sc2C(=O)O)CC1` (centres undefined), the Potency entry in assay [1], in assay [2] and in [3] was “inactive” throughout.
For the compound `CCN(CC)CCNC(=O)c1ccc(N)cc1`, the Potency result in assay [1], in [2], in [4] and in assay [3] was “inactive” throughout.
With `CC(C)n1nc(-c2ccc3oc(N)nc3c2)c2c(N)ncnc21`, the Potency in [1] was 36.5 nM (active) and 29.5 nM (active); in assay [2], 36.5 nM (active) and 33.2 nM (active). The Potency entry in assay [3] was “inactive”.
As to `COc1cccc2c1CCCC2CCCN1CCN(C2CCCCC2)CC1` (centres undefined), the Potency in assay [1] and in [2] was 20.9 µM (active) in each case. Also, the Potency entry in assay [5] and in [3] was “inactive” each time.
As to `COc1cc2c(cc1OC)CN(CCc1ccc(NC(=O)c3cc(OC)c(OC)cc3NC(=O)c3cnc4ccccc4c3)cc1)CC2`, the Potency result in [1], in assay [2] and in assay [3] was “inactive” each time.
As to `COc1cc2ncnc(-n3nc(-c4ccccn4)nc3N)c2cc1OC`, the Potency in assay [1] was 1.59 µM (active); in assay [2], 2.52 µM (active). Moreover, the Potency entry in assay [3] was “inactive”.
As for `CC(C(=O)O)c1ccc(-c2ccccc2)c(F)c1` (centres undefined), the Potency result in assay [1], in assay [2] and in assay [3] was “inactive” in each case.
For the compound `CC[C@@]1(O)C[C@H](O[C@H]2C[C@H](N(C)C)[C@H](O[C@H]3C[C@H](O)[C@H](O[C@H]4CCC(=O)[C@H](C)O4)[C@H](C)O3)[C@H](C)O2)c2c(cc3c(c2O)C(=O)c2c(O)cccc2C3=O)[C@@H]1C(=O)OC`, the Potency in assay [1] is 2.63 µM (active); in assay [2] it was 1.18 µM (active). In addition, the Potency entry in [3] is “inactive”.
Regarding `Cc1cnc(C(=O)O)c[n+]1[O-]`, the Potency result in assay [1], in [2] and in assay [3] was “inactive” in each case.
Consider `Nc1ncnc2ccccc12`, for which the Potency entry in [1], in assay [2] and in assay [3] was “inactive” in each case.
In the case of `O=C(O)Cc1cccc2ccccc12`, the Potency entry in assay [1], in assay [2] and in assay [3] was “inactive” in each case.
As for `CC(C)(Cc1ccc2ccccc2c1)NC[C@@H](O)COc1cccc(Cl)c1C#N`, the Potency in [1] was 4.68 µM (active); in [2], 6.61 µM (active). Further, the Potency entry in assay [3] was “inactive”.
On to `CC1(C)Cc2c(sc(NC(=S)NC(=O)c3ccccc3)c2C(=O)O)CO1`, for which the Potency entry in assay [1], in assay [2] and in assay [3] was “inactive” throughout.
For the compound `COc1ccc(-n2c(C)c([N+](=O)[O-])c3ccc(O)cc32)cc1`, the Potency entry in [1], in assay [2] and in assay [3] was “inactive” throughout.
Regarding `CC1CCC(C(=O)N(c2cc(C#CC(C)(C)C)sc2C(=O)O)C2CCC(O)CC2)CC1` (centres undefined), the Potency is 20.9 µM (active) in [1] and 16.6 µM (active) in assay [2]. Moreover, the Potency entry in assay [5] and in assay [3] was “inactive” throughout.
Turning to `CCCCCCCCCCCC1=C(O)C(=O)C=C(O)C1=O`, the Potency result in assay [1], in assay [2] and in [3] was “inactive” in each case.
Consider `NC(=O)[C@@H](CCC(F)(F)F)N(Cc1ccc(-c2ncon2)cc1F)S(=O)(=O)c1ccc(Cl)cc1`, for which the Potency in assay [1] and in assay [2] was 23.5 µM (active) in each case. Also, the Potency entry in assay [5] and in [3] was “inactive” in each case.
Consider `CC(C)C(C)C=CC(C)C1CCC2C3=CC=C4CC(O)CCC4(C)C3CCC21C` (centres undefined), for which the Potency result in [1], in [2] and in assay [3] was “inactive” in each case.
`NC(CO)(CO)CCc1ccc(Sc2cccc(OCc3ccccc3)c2)cc1Cl`: the Potency in assay [1] and in [2] was 7.42 µM (active) in each case. The Potency result in assay [3] was “inactive”.
In the case of `O=C(Nc1cc(Cl)cc2c1[nH]c1cnccc12)c1cccnc1`, the Potency result in assay [1] and in [2] was “inactive” each time.
On to `CC1(C)CCC(CN2CCN(c3ccc(C(=O)NS(=O)(=O)c4ccc(NCC5CCOCC5)c([N+](=O)[O-])c4)c(Oc4cnc5[nH]ccc5c4)c3)CC2)=C(c2ccc(Cl)cc2)C1`, for which the Potency was 11.2 µM (active) and inactive in [1]; 12.6 µM (active) and inactive in [2]; “inactive and 6.4 µM (active)” in assay [3]. The activity is -3.58% in [6], -11.4% in assay [8] and -21.8% in assay [9]. Moreover, the activity change, negative = inhibition in assay [7] was determined as 1.26% [at 29.8 µM].
For the compound `NC(=O)c1cnc(-c2ccc(C3(N)CCC3)cc2)c(-c2ccccc2)c1`, the Potency was 2.95 µM (active) and 459 nM (active) in assay [1]; 11.8 µM (active) and 916 nM (active) in assay [2]. In addition, the results for the activity in [6], in assay [8] and in assay [9] were -7.58%, -51.4% and -17.2%, respectively. The activity change, negative = inhibition in [7] was 0.723%. Also, the Potency entry in [3] is “inactive”.
In the case of `CN(C)Cc1ccc(-c2nc3cccc4c3n2CCNC4=O)cc1`, the Potency in assay [1] is 11.8 µM (active); in assay [2] it was 7.42 µM (active). Moreover, the Potency entry in [3] was “inactive”.
On to `O=c1c(-c2ccc(O)cc2)coc2cc(O[C@@H]3O[C@H](CO)[C@H](O)[C@H](O)[C@H]3O)ccc12`, for which the outcome in assay [10], in assay [11], in [13] and in assay [14] was “inactive” throughout. In addition, the Potency in [12] is 10 µM (active).
For the compound `CO[C@H]1C[C@@H]2CC[C@@H](C)[C@@](O)(O2)C(=O)C(=O)N2CCCC[C@@H]2C(=O)O[C@H]([C@@H](C)C[C@@H]2CC[C@H](O)[C@H](OC)C2)CC(=O)[C@H](C)C=C(C)[C@@H](O)[C@@H](OC)C(=O)[C@H](C)C[C@H](C)C=CC=CC=C1C`, the Potency result in assay [3] is “inactive”.
As for `O=C(Nc1cccc(Br)c1)c1cccc(S(=O)(=O)N2CCCCCC2)c1`, the Potency entry in [3] was “inactive”.
`O=c1c(O)c(-c2ccc(O)cc2)oc2cc(O)cc(O)c12`: in [1], the Potency was 23.5 µM (active). Besides, the Potency entry in [3] is “inactive”.
Regarding `CN1[C@@H]2CCC[C@@H]1CC(NC(=O)c1nn(C)c3ccccc13)C2` (some centres undefined), in assay [3], the Potency result was “inactive”.
As for `O=C(O)CCC1CCC(c2cc(F)ccc2F)(S(=O)(=O)c2ccc(Cl)cc2)CC1` (centres undefined), in [3], the Potency result is “inactive”.
With `COc1cc(O)c2c(c1)C(=O)c1cc(C)cc(O)c1C2=O`, the outcome in [10], in assay [11], in [13] and in assay [14] was “inactive” in each case. In addition, the Potency result in assay [12] is “inactive”.
As to `C[C@]12CC[C@@H]3c4ccc(O)cc4C[C@@H](CCCCCCCCCS(=O)CCCC(F)(F)C(F)(F)F)[C@H]3[C@H]1CC[C@H]2O` (some centres undefined), the Potency entry in [3] was “inactive”.
On to `COc1ccc(Cc2ccc(NC(N)=O)cc2)cc1-c1cccc(Cl)c1`, for which the Potency result in assay [3] was “inactive”.
On the same count and under the same terms, the value for `O=C(O)C(O)Cc1ccc(O)c(O)c1` (centres undefined) was “inactive”.
Consider `CS(=O)c1ccc(-c2nc(-c3ccc(F)cc3)c(-c3ccncc3)[nH]2)cc1` (centres undefined), for which, in [1], the Potency was 18.6 µM (active). The Potency result in assay [3] was “inactive”.
